# Laboratory results published in PubChem BioAssay (Tox21).
# A number with no mark means an inactive call. The source made the active and inactive calls. The call rests on the fitted dose curve; in most records, active means well fitted curve in the direction sought with a large enough effect in the repeat runs; inconclusive means weak or mixed curves; inactive means flat fitted curve, though single readings scatter.
# Assay: qHTS assay to test for compound auto fluorescence at 460 nm (blue) in HepG2 cell free culture (AID 720685)
# Conditions: Cell-free culture medium, blue autofluorescence 405/460 nm; series mostly up to 91.3 µM; fluorescence, % of fluorescent control: at the top concentration
# Method in brief: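 Compound (23 nL) or DMSO pinned into cell-free MEM with 10% FBS; blue fluorescence read at 405/460 nm excitation/emission, expressed as auto-fluorescence equivalency to triamterene.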
# On the % scale 0 is the no-effect control and ±100 the full control effect.
row,SMILES,outcome
1,OC[C@H]1O[C@@](CO)(O[C@H]2O[C@H](CO)[C@@H](O)[C@H](O)[C@H]2O)[C@@H](O)[C@@H]1O,inactive
2,Cc1cccnc1,inactive
3,NNc1nncc2ccccc12,inactive
4,CC1=CCC2CC1C2(C)C (stereo not drawn),inactive
5,O=C(O)CCCCCCCCCCC(=O)O,inactive
6,CCN(CC)CCCC(C)Nc1ccnc2cc(Cl)ccc12 (stereo not drawn),inactive
7,CC(=O)Nc1ccccc1,inactive
8,CC(=O)CC(=O)Nc1ccccc1,inactive
9,OCC(CO)(CBr)CBr,inactive
10,CCCCCCCCC/C=C/CC1CC(=O)OC1=O (stereo not drawn),inactive
11,CC[C@H](C)C(=O)O[C@H]1C[C@@H](C)C=C2C=C[C@H](C)[C@H](CC[C@@H]3C[C@@H](O)CC(=O)O3)[C@H]21,inactive
12,O=[N+]([O-])c1ccc(/C=C/c2ccc([N+](=O)[O-])cc2S(=O)(=O)O)c(S(=O)(=O)O)c1,inactive
13,CC1=CC(=O)NS(=O)(=O)O1,inactive
14,C=C(C)C(=O)Nc1ccc(Cl)c(Cl)c1,inactive

# Assay: qHTS assay to test for compound auto fluorescence at 535 nm (green) in HepG2 cell free culture (AID 720686)
# Conditions: Cell-free medium, green autofluorescence 485/535 nm; series mostly up to 91.3 µM; fluorescence, % of fluorescein control: at the top concentration
SMILES,outcome,"fluorescence, % of fluorescein control"
CCCCC(CC)COC(=O)C(C#N)=C(c1ccccc1)c1ccccc1 (stereo not drawn),inactive,
O=C(Oc1ccccc1)c1ccccc1,inactive,
CC1CCC(C(C)C)C(O)C1 (stereo not drawn),inactive,
CCCCCCCCCCCCOCCO,,0.0778%
O=C(O)[C@H](O)[C@@H](O)[C@H](O)[C@H](O)CO,inactive,
CCCSc1ccc2nc(NC(=O)OC)[nH]c2c1,inactive,
O=C(O)CCCC[C@@H]1SC[C@@H]2NC(=O)N[C@@H]21,inactive,
CCc1ccc(CCOc2ccc(CC3SC(=O)NC3=O)cc2)nc1 (stereo not drawn),inactive,
COc1ccc2cc([C@H](C)C(=O)O)ccc2c1,inactive,
COCCCOc1ccnc(CS(=O)c2nc3ccccc3[nH]2)c1C (stereo not drawn),inactive,
O=C(O)c1cc(C(=O)O)cc(S(=O)(=O)O)c1,inactive,
Cc1ccc2oc(=O)ccc2c1,inactive,
Cc1occc(=O)c1O,inactive,
CCN(CC)c1ccc(C(=O)c2ccccc2C(=O)O)c(O)c1,inactive,
CC(c1cc2ccccc2s1)N(O)C(N)=O (stereo not drawn),inactive,
CC(C)c1ccc(S(=O)(=O)O)cc1,inactive,
O=C(O)c1ccccc1C(c1ccc(O)cc1)c1ccc(O)cc1,,-0.0478%
OCc1cccnc1,inactive,
COS(C)(=O)=O,inactive,
CCCCCC/C(C=O)=C\c1ccccc1,inactive,

SMILES,outcome,"fluorescence, % of fluorescein control"
CCCCCC1=CCCC1=O,inactive,
CCCCCOC(C)=O,inactive,
C#C[C@]1(O)CC[C@H]2[C@@H]3CCC4=CC(=O)CC[C@@H]4[C@H]3CC[C@@]21C,inactive,
CCCCC(CC)COC(=O)CCCCC(=O)OCC(CC)CCCC (stereo not drawn),inactive,
COc1ccc(NC(C)=O)cc1N,inactive,
OC[C@H]1O[C@@](CO)(O[C@H]2O[C@H](CO)[C@@H](O)[C@H](O)[C@H]2O)[C@@H](O)[C@@H]1O,inactive,
Cc1cccnc1,inactive,
NNc1nncc2ccccc12,inactive,
CC1=CCC2CC1C2(C)C (stereo not drawn),inactive,
O=C(O)CCCCCCCCCCC(=O)O,inactive,
CCN(CC)CCCC(C)Nc1ccnc2cc(Cl)ccc12 (stereo not drawn),inactive,
CC(=O)Nc1ccccc1,inactive,
CC(=O)CC(=O)Nc1ccccc1,inactive,
OCC(CO)(CBr)CBr,inactive,
CCCCCCCCC/C=C/CC1CC(=O)OC1=O (stereo not drawn),inactive,
CC[C@H](C)C(=O)O[C@H]1C[C@@H](C)C=C2C=C[C@H](C)[C@H](CC[C@@H]3C[C@@H](O)CC(=O)O3)[C@H]21,inactive,
O=[N+]([O-])c1ccc(/C=C/c2ccc([N+](=O)[O-])cc2S(=O)(=O)O)c(S(=O)(=O)O)c1,inactive,
CC1=CC(=O)NS(=O)(=O)O1,inactive,
C=C(C)C(=O)Nc1ccc(Cl)c(Cl)c1,inactive,
